Shown are actives, neighbours in structure and some others; about 5.7% of the full set was active somewhere.
NR3A LBD binder: modulators (binders) of human NR3A ligand-binding domain; NR3A LBD differential scanning fluorimetry, Tm shift; 0% = protein alone, 100% = glycine-bound protein; Tm shift relative to glycine control, % at 25 µM; hit rate 2.5% among 340,000; AID 1259313;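 active = melting temperature shift of at least 10% of the positive control shift, at one fixed dose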
FAS TE block: FAS thioesterase (human) inhibition | recombinant FAS-TE, OMFH fluorogenic substrate, fluorescence endpoint | inhibition, % at 15 µM | P49327 | AID 602261 | hit rate 0.67% among 360,000;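 active = compounds whose normalised, plate-corrected inhibition of enzyme fluorescence in the single-dose primary screen is 50% or more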;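 note: 0% = DMSO with enzyme and 100% = substrate without enzyme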
Myeloid diff 2: compounds promoting myeloid differentiation. ER-HoxA9 myeloid progenitors, lysozyme-GFP differentiation, flow cytometry. calls only at 10 µM. hit rate 1% among 360,000;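 active = normalized GFP-positive differentiation at or above the plate's own cutoff, the solvent-only control mean plus 3 SD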;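 note: cells exposed to compound for four days before flow analysis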
MPTP block: blocks calcium-induced mitochondrial swelling; isolated mouse mitochondria, Ca2+ swelling absorbance, 30 min; inhibition, % at 10 µM; hit rate 1.4% among 360,000;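 active = inhibition of 50% or more, scaled per plate between neutral and stimulator controls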;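 note: 0% = DMSO wells given calcium and 100% = 1 mM EGTA wells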
rCAG binder: molecules binding r(CAG) RNA repeats; inhibition, % at 3 µM; r(CAG) RNA repeat, TO-PRO-1 dye displacement fluorescence; hit rate 1.3% among 370,000;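 active = inhibition above the plate cutoff, the mean of all test compounds on that plate plus 3 SD, cut at about 35% in these data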;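 note: 0% = DMSO alone and 100% = 100 µM mitoxantrone as full dye displacement; higher means more dye released from RNA so lower well fluorescence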
Starred values were filed as active, the others as inactive; i = inactive; ? = inconclusive; / = not tested or not shown; + = active, no number.

SMILES	NR3A LBD binder	FAS TE block	Myeloid diff 2	MPTP block	rCAG binder
O=C(OCCN1C(=O)c2cccc3c(N4CCOCC4)ccc(c23)C1=O)c1ccccc1Cl	-7.7	-81.1	i	1.5	-5.0
S=c1[nH]nc(-c2cc3c(s2)-c2ccccc2CC3)o1	-23.4	21.9	i	-0.3	47.6*
CC(C)C[C@H]1CN([C@@H](CC(C)C)CN2CCC[C@@H]2CN2C(=S)NC[C@@H]2Cc2ccc(O)cc2)C(=S)N1CC1CCCCC1	/	-99.0	?	5.6	4.1
O=C(COc1ccc([N+](=O)[O-])cc1)N/N=C/c1cc([N+](=O)[O-])ccc1N1CCOCC1	-1.7	19.0	i	0.2	-3.2
Cc1ccc(Cn2c(C(CO)Nc3nc(-c4ccc(Cl)c([N+](=O)[O-])c4)cs3)nc3ccccc32)cc1 (stereo not given)	26.3*	49.5	i	2.1	25.0
CC1Cc2ccccc2N1C(=O)CSc1nnc2c(n1)[nH]c1ccc(F)cc12 (stereo not given)	22.2*	0.4	i	19.3	6.2
CCCCCCCC/C=C\CCCCCCCC(=O)O	3.1	62.1*	i	1.9	26.2
COc1ccc2[nH]c(=O)c(CN(C(=O)C(C)C)c3ccccc3OC)cc2c1	-0.2	-0.7	+	1.4	-5.0
COc1ccc(C(=O)Nc2cccc(-c3cc4ccccc4oc3=O)c2)cc1[N+](=O)[O-]	11.2*	6.7	?	-18.1	7.7
COc1cccc(CNCCc2c[nH]c3ccccc23)c1OCc1ccc(F)cc1	0.8	-13.7	i	31.8	7.0
COc1cc(/C=C/C(=O)c2ccc(NS(=O)(=O)c3ccc(C)cc3)cc2)cc(OC)c1O	11.2*	-1.6	i	2.4	47.0*
Oc1ccc(C[C@H]2CNC(=S)N2CC2CCCN2C[C@H](Cc2ccc(O)cc2)N2C[C@H](Cc3ccccc3)N(CC3CCCCC3)C2=S)cc1 (stereo not given in full)	32.6*	-104.3	i	0.1	11.6
O=S(=O)(Nc1ccc(O)c(Sc2nc3ccccc3s2)c1)c1cccc2ccccc12	15.2*	16.7	i	34.3	31.9
COc1ccc(NC(=S)N(Cc2cccc(Br)c2)CC2CCC(C(=O)O)CC2)cc1 (stereo not given)	12.2*	-5.3	i	-0.6	21.1
CCOc1ccc(NC(=O)CCC(=O)NNC(=O)Nc2ccc(Cl)cc2)cc1	11.8*	-5.7	i	3.0	0.9
CC(NC(=O)Nc1ccccc1O)(C(F)(F)F)C(F)(F)F	-1.3	-4.6	+	-0.4	-0.7
O=C(Nc1ccc2sccc2c1)c1ccc(Cl)s1	23.4*	1.1	i	0.6	5.4
CCC(=O)N1CCCC(C)(C(=O)NS(=O)(=O)c2cccs2)C1 (stereo not given)	/	-3.7	i	-0.8	-0.3
N/C(=N\N=C/c1ccc(F)cc1)N/N=C\c1ccc(F)cc1	4.7	-22.6	i	3.9	7.2
CCN(C(=O)C1CCN(c2ncccn2)CC1)c1ccccc1	/	/	/	/	-1.4
CCC(C)N(C(=O)COC(=O)c1ccc(=O)n(Cc2ccccc2)n1)C1CCS(=O)(=O)C1 (stereo not given)	-0.6	-6.8	i	1.1	-6.5
C=CCN1C(=O)/C(=C/c2ccc(O)cc2)S/C1=N/c1nccs1	19.7*	7.8	i	10.7	19.8
COc1ccc(C(=O)NC(=S)N2CC(C)OC(C)C2)cc1OC (stereo not given)	12.2*	-6.8	i	0.6	-3.0
Cc1ccc(/C=N/NC(=O)c2c[nH]c3ccccc23)s1	35.0*	0.5	i	0.6	4.0
O=C(/C=C/c1ccc(N2CCC(c3ccccc3)=N2)cc1)c1ccccc1	29.6*	/	/	/	1.9
SMILES	NR3A LBD binder	FAS TE block	Myeloid diff 2	MPTP block	rCAG binder
Cc1ccc(NC(=O)COC(=O)Cc2c[nH]c3ccccc23)cc1C	1.8	18.2	i	0.6	0.7
CC(=O)c1c(C)[nH]c(C(=O)/C(C#N)=C/c2cccc(C)c2)c1C	-0.1	-3.1	i	-0.2	19.4
CN(CC(=O)Nc1ccc(Cl)c(Cl)c1)C1CCCCC1	2.5	31.1	i	1.5	-3.7
Cc1ccc(S(=O)(=O)Nc2ccc3[nH]c(=O)[nH]c3c2)c(C)c1	-0.6	-3.6	i	0.2	-0.7
O=C(N/N=C/c1cccnc1)c1ccc(NC(=O)c2ccc(Cl)cc2)cc1	14.2*	-8.0	i	-1.3	-1.5
COc1ccc(NS(=O)(=O)c2cc(NC(=O)c3ccc(=O)[nH]c3)ccc2C)cc1	-1.3	-1.3	i	-0.2	4.8
O=C1/C(=C/c2ccc(O)cc2)SC(=S)N1Cc1cccnc1	0.7	-10.4	i	32.1	4.2
O=[N+]([O-])c1ccccc1-c1ccc(C(=S)N2CCCC2)o1	-1.4	9.2	+	-1.1	12.3
CCOc1ccc(-c2nc(-c3cccnc3)no2)cc1	0.0	-1.4	i	1.5	-4.4
O=C(/C=C/c1ccccc1)NC(=S)Nc1ccccc1C(=O)NC1CCCCC1	25.3*	-5.4	i	4.6	1.0
N#CC1=C(N)Nc2nc3ccccc3n2C1c1ccc(Cl)cc1 (stereo not given)	37.6*	-7.0	i	5.7	2.6
CCOC(=O)C1=C(CSc2nc(-c3ccccc3)ccc2C#N)OC(N)=C(C#N)C1c1ccc(OC)cc1 (stereo not given)	1.3	12.0	+	0.3	26.0
CCOC(=O)c1ccc(S(=O)(=O)NCC(c2ccc(N(C)C)cc2)c2c[nH]c3ccccc23)cc1 (stereo not given)	15.8*	34.6	i	6.3	13.9
CCOc1ccc(Nc2nc(N(C)c3ccccc3)nc(N)c2[N+](=O)[O-])cc1	7.4	-5.8	i	2.5	1.0
O=C(N/N=C/c1ccc([N+](=O)[O-])cc1)c1cc(C2CC2)nc2ccccc12	-0.1	11.2	i	10.9	6.0
Nc1nc2ccccc2n1/N=C/c1ccc(-c2ccccc2)o1	30.0*	46.0	i	6.2	11.1
COc1ccc(C(N)c2csc(Nc3nncc4ccccc34)n2)cc1 (stereo not given)	/	-7.9	+	1.8	13.5
COc1cc([N+](=O)[O-])cc(/C=N/NC(=O)C(C)Nc2cccc(C)c2)c1O (stereo not given)	-8.3	35.7	i	-0.6	21.6
COc1ccc(CN2CCN(C(c3ccc(F)cc3)c3ccc(F)cc3)CC2)c(OC)c1OC	12.9*	31.2	?	40.8	3.0
CCCOc1ccc(/C=N/NC(=O)CSCc2ccc([N+](=O)[O-])cc2)cc1OCC	-3.1	12.3	i	2.6	2.5
CCC1NC(=O)c2cc3ccccc3cc2-n2c1nc1cc(OC)c(OC)cc1c2=O (stereo not given)	/	-1.6	i	0.1	3.1
COc1ccc(NC(=O)/C=C/c2c(Cl)nc3ccccn23)cc1	17.4*	0.9	i	1.1	4.5
CCOC(=O)CC12CN3CN(C1)CC(CC(=O)OCC)(C3)C2=O	0.4	-3.3	+	1.1	-2.0
Cc1ccc(NC(=O)Nc2cc(C(F)(F)F)c[nH]c2=O)cc1	23.7*	9.8	?	0.5	9.8
O=C1C=C(c2ccccc2)C(=O)N1Nc1ccccc1	-1.4	-6.3	i	-4.6	3.9
SMILES	NR3A LBD binder	FAS TE block	Myeloid diff 2	MPTP block	rCAG binder
CC(CCN1CCC(C(O)(c2ccccc2)c2ccccc2)CC1)Oc1ccc(C#N)c(F)c1 (stereo not given)	/	/	/	/	3.8
O=C(C1CCCN(S(=O)(=O)c2cccc3nonc23)C1)N1CCN(c2cccc(Cl)c2)CC1 (stereo not given)	-7.1	28.7	+	0.4	2.0
CO[C@H]1CN(C)C(=O)c2ccc(NS(=O)(=O)c3ccccc3F)cc2OC[C@H](C)NC[C@@H]1C	/	/	i	-1.1	0.7
COc1cccc(S(=O)(=O)NCc2ccc(C(=O)Nc3ccc(C)cc3)cc2)c1	16.8*	1.4	i	0.2	1.4
COc1ccc(CN(C)CC(O)COc2ccc(C(=O)c3ccccc3)cc2)c(OC)c1OC (stereo not given)	2.2	-3.6	i	1.0	-3.4
CC(C)(C)NC(=O)NC(=O)CN1CCCc2ccccc21	0.2	-10.3	+	0.2	-5.8
